PubChem BioAssay AID489042 (NMMLSC, 2010)
A number with no mark means an inactive call. Calls of active or inactive are those of the source. No stated cut-off is given here; in the data, active means inhibition score above about 11; inactive means the rest.

assay: yeast proliferation inhibition, dose response, BY4741, OD595, 24 h (AID 489042); details: S. cerevisiae BY4741 growth, flow cytometer event count, 7 d (AID 449753), stronger effect = higher value

SMILES | inhibition score
Cc1ccc(-c2nn(C(C)(C)C)c3ncnc(N)c23)cc1 | 0
O=C(Nc1cccc(Cl)c1)Nc1ccc2nccnc2c1 | 0
Cc1cccc2nc3ccccc3nc12 | 0
COc1ccc2nc3ccccc3[n+]([O-])c2c1 | 0
N#CC(c1nc2ccccc2nc1N1CCCC1)S(=O)(=O)c1ccccc1 (centres undefined) | 0
COc1ccc2nc3ccccc3nc2c1N | 0
CC(C)(C)n1nc(-c2ccc(F)cc2)c2c(N)ncnc21 | 0
C#CCSc1nnc(-c2ccc([N+](=O)[O-])cc2)o1 | 0
O=C(/C=C/c1cccs1)NC(=S)NNC(=O)Cc1cccs1 | 11 (active)
CCN(CC)c1ccc2nc3ccc(N)cc3[n+](-c3ccccc3)c2c1 | 0
CC(C)CSc1nnc2c3ccccc3n(C)c2n1 | 0
CCc1nc(NC(C)(C)C)c2cnn(-c3ccccc3)c2n1 | 0
O=C(Nc1ccc2nc3ccccc3nc2c1)c1ccccc1 | 0
CCCCCNC(=O)C(=O)C1C(=O)Nc2ccccc21 (centres undefined) | 0
COc1ccc2nc3ccccc3nc2c1NC(=O)c1ccccc1Cl | 0
COC(=O)c1cccc2nc3c(C(C)O)cccc3nc12 (centres undefined) | 0
C=CCSc1nnc(-c2ccc([N+](=O)[O-])cc2)o1 | 0
O=C(Nc1ccc2nc3ccccc3nc2c1)c1ccc(Br)cc1 | 0
C/C(=N\Nc1ncnc2sc(C)c(C)c12)c1ccccn1 | 10
CC(C)(C)n1nc(-c2ccc(Cl)cc2)c2c(N)ncnc21 | 0
C=CCOn1c(=O)c(-c2cccs2)[n+]([O-])c2ccccc21 | 0
O=C(/C=C/c1ccccc1)NC(=S)NNC(=O)Cc1cccs1 | 0
Cc1ccccc1NC(=O)c1cccc2nc3ccccc3nc12 | 0
CC(=O)Nc1ccc2nc3ccccc3nc2c1 | 0
c1ccc2[nH]c3cc4ncnc4cc3nc2c1 | 0
CCN(CC)C(=O)c1ccc2nc3ccccc3nc2c1 | 0
CCN(CC)C(=O)c1cccc2nc3ccccc3nc12 | 0
C[C@@]12C(=O)OC(=O)[C@]1(C)C1CCC2O1 | 11 (active)
COc1ccc2c3c(cccc13)N(C)N=C2C | 0
